# Experimental data reported in PubChem BioAssay (Tox21).
# Inconclusive results are not listed. Where a call stands in place of a potency, no number is given. Calls of active or inactive are those of the source. Unless noted, calls follow the shape of the dose curve; as a rule, active = well fitted curve in the direction sought with a large enough effect in the repeat runs; inconclusive = weak or mixed curves; inactive = no such curve, though single readings can be large; an effect the other way counts as inactive or inconclusive.
# What was measured:
# [1] = qHTS assay to identify aromatase inhibitors - cell viability counter screen (AID 743084);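 also: cells stimulated with testosterone during compound exposure; nearly all actives have a fitted effect of over 55% in size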
# [2] = molecular target: Aryl hydrocarbon receptor (Homo sapiens) (UniProt P35869); assay: qHTS assay to identify small molecule that activate the aryl hydrocarbon receptor (AhR) signaling pathway (AID 743085); also: nearly all actives have a fitted effect of over 15% in size; also: potency is read from the fitted curve at half-maximal effect;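 as to activation: HG2L7.5c1 human HepG2 liver cells with stably integrated DRE-driven firefly reporter; series mostly up to about 70 µM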
# Chain of Aryl hydrocarbon receptor (Homo sapiens) (P35869 whole entry, looked up): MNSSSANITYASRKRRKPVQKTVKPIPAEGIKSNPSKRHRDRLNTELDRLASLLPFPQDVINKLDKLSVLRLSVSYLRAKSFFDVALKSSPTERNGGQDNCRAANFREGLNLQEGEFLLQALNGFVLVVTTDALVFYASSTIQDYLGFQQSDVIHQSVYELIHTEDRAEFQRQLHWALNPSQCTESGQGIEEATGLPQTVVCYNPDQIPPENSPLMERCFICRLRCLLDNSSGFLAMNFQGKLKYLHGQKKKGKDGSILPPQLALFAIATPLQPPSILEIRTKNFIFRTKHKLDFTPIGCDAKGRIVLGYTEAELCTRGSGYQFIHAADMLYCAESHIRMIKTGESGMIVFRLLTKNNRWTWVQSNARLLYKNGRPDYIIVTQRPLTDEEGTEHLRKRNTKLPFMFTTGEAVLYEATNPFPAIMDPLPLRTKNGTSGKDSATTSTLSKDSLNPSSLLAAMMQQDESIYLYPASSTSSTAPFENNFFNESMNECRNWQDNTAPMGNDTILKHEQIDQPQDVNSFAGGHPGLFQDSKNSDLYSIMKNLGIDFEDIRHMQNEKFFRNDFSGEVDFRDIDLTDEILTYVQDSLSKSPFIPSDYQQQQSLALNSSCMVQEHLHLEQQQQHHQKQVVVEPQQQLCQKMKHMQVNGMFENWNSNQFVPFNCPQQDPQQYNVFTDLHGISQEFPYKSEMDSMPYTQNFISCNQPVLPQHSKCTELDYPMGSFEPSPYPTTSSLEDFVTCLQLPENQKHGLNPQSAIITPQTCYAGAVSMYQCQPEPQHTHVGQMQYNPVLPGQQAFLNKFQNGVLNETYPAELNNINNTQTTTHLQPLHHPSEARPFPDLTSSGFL
# How it was run: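 Luminescence (ONE-Glo) from a dioxin-responsive-element luciferase reporter in HG2L7.5c1 HepG2 cells after 24 hr compound exposure at 37C; viability measured by CellTiter-Fluor fluorescence beforehand.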
# [3] = qHTS assay to identify small molecule that activate the aryl hydrocarbon receptor (AhR) signaling pathway - cell viability counter screen (AID 743086);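 also: HepG2 liver cells carrying the AhR DRE luciferase reporter; series mostly up to about 70 µM; nearly all actives have a fitted effect of over 45% in size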
# How it was run: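 HepG2-AhR-luc (HG2L7.5c1) cells, 4000/well, treated 24 h at 37 C with compound; viability measured as CellTiter-Fluor fluorescence after 30 min in the same wells as the luciferase read.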
# [4] = molecular target: Peroxisome proliferator-activated receptor gamma (Homo sapiens) (UniProt P37231); assay: qHTS assay to identify small molecule agonists of the peroxisome proliferator-activated receptor gamma (PPARg) signaling pathway (AID 743094; active = well fitted activation curve with a large enough effect in the signal ratio in the repeat runs, not every such curve was filed as active; the % refers to the signal ratio)
# Chain of Peroxisome proliferator-activated receptor gamma (Homo sapiens) (P37231 whole entry, looked up): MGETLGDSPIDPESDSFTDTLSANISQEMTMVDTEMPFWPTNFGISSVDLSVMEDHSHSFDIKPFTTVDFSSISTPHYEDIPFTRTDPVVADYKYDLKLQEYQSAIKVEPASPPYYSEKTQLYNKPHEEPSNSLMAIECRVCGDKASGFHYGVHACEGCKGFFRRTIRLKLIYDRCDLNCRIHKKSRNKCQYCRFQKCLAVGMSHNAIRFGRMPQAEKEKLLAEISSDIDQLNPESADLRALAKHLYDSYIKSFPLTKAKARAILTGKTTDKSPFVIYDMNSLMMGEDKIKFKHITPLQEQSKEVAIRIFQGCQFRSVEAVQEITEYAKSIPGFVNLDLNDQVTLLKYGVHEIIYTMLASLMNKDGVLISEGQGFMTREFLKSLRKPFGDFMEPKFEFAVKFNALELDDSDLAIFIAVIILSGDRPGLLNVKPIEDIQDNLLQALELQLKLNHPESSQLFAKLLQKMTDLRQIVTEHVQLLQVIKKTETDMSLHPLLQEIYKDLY
# How it was run: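 Agonist activity was taken from a beta-lactamase reporter (FRET substrate, 1 h at room temperature) in HEK293H cells carrying a PPARg UAS-bla construct. Compounds in DMSO were incubated 17 h at 37C after a 5 h cell pre-incubation.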
# [5] = molecular target: Peroxisome proliferator-activated receptor gamma (Homo sapiens) (UniProt P37231); assay: qHTS assay to identify small molecule antagonists of the peroxisome proliferator-activated receptor gamma (PPARg) signaling pathway (AID 743191; calls by dose curve; also: series mostly up to about 63 µM; nearly all actives have a fitted effect of over 30% in size)
# How it was run: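 GeneBLAzer PPARg UAS-bla HEK293H cells, 5 h post-plating, exposed to compounds 17 h at 37C. LiveBLAzer B/G FRET substrate added for 1 h at room temperature; beta-lactamase reporter read by fluorescence intensity.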
# [6] = qHTS assay to identify small molecule antagonists of the peroxisome proliferator-activated receptor gamma (PPARg) signaling pathway - cell viability counter screen (AID 743194); also: nearly all actives have a fitted effect of over 55% in size
# How it was run: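 Cytotoxicity counter screen in PPARg-bla HEK293H cells, same wells as reporter assay. Compounds plus 50 nM rosiglitazone (final) for 17 h at 37 C, then viability read by CellTiter-Glo luminescence.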
# [7] = qHTS assay for small molecule agonists of the antioxidant response element (ARE) signaling pathway - cell viability counter screen (AID 743203; calls by dose curve; also: nearly all actives have a fitted effect of over 55% in size)
# How it was run: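 Viability counter screen: CellTiter-Glo luminescence, read after 30 min at room temperature, in ARE-bla HepG2 wells. Compound exposure lasted 16 h at 37C/5% CO2, following a 5 h pre-incubation of the cells after plating.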
# [8] = qHTS assay for small molecule activators of the heat shock response signaling pathway - cell viability counter screen (AID 743209); also: nearly all actives have a fitted effect of over 50% in size
# How it was run: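 Cytotoxicity counter screen run in the same wells as the heat-shock bla reporter assay: HeLa HSE-bla cells, 5 h compound exposure at 37 C, viability read by CellTiter-Glo luminescence.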
# [9] = qHTS assay for small molecule activators of the heat shock response signaling pathway (AID 743210; active = well fitted activation curve with a large enough effect in the signal ratio in the repeat runs, with a control signal flat, not every such curve was filed as active; the % refers to the signal ratio;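 also: HeLa cells with beta-lactamase reporter driven by heat shock elements; series mostly up to about 63 µM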)
# How it was run: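 Beta-lactamase reporter read-out: FRET substrate fluorescence after 2.5 h at RT, following 5 h compound treatment at 37 C of HeLa cells carrying HSE-driven bla reporter; quantitative HTS format.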
# [10] = qHTS assay to identify small molecule agonists of the peroxisome proliferator-activated receptor delta (PPARd) signaling pathway - cell viability counter screen (AID 743211); also: nearly all actives have a fitted effect of over 55% in size
# How it was run: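 Viability was measured as CellTiter-Glo luminescence (30 min, room temperature) in the same wells as the beta-lactamase readout. GeneBLAzer PPARd UAS-bla HEK293H cells received compound after 5 h plating and were incubated 17 h at 37 C.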
# [11] = molecular target: Peroxisome proliferator-activated receptor delta (Homo sapiens) (UniProt Q03181); assay: qHTS assay to identify small molecule agonists of the peroxisome proliferator-activated receptor delta (PPARd) signaling pathway (AID 743212; calls by dose curve)
# Chain of Peroxisome proliferator-activated receptor delta (Homo sapiens) (Q03181 whole entry, looked up): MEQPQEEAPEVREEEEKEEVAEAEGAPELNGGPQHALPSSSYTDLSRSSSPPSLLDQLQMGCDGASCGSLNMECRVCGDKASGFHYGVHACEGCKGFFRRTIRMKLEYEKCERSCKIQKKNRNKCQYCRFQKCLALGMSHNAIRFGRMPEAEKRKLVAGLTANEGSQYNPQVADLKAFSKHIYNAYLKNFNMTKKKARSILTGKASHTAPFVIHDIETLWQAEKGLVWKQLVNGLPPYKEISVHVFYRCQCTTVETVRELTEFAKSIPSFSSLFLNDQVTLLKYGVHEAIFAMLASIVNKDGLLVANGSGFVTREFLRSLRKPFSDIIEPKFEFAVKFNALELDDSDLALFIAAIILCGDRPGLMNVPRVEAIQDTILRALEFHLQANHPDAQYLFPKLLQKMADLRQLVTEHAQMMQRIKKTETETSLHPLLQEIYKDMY
# How it was run: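 Read-out: beta-lactamase FRET fluorescence after 2 h room-temperature incubation with LiveBLAzer B/G substrate. Cells were HEK293H carrying a UAS-bla reporter for PPARd, treated at 37 C with DMSO-dissolved compounds.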
# [12] = qHTS assay to identify small molecule antagonists of the peroxisome proliferator-activated receptor delta (PPARd) signaling pathway - cell viability counter screen (AID 743213); also: nearly all actives have a fitted effect of over 50% in size
# How it was run: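 PPARd-bla HEK293H cells (3000/well) got compound plus 300 nM L165041 agonist for 17 h at 37 C. Viability in the same wells came from CellTiter-Glo luminescence after 30 min at room temperature.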
# [13] = molecular target: Peroxisome proliferator-activated receptor delta (Homo sapiens) (UniProt Q03181); assay: qHTS assay to identify small molecule antagonists of the peroxisome proliferator-activated receptor delta (PPARd) signaling pathway (AID 743215; active = well fitted inhibition curve with a large enough effect in the signal ratio in the repeat runs, not every such curve was filed as active; the % refers to the signal ratio;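 also: cells stimulated with agonist L165041 at 300 nM final during compound exposure; series mostly up to about 62 µM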)
# How it was run: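 Agonist L165041 (300 nM final) added with compound to PPARd-bla HEK293H UAS-bla reporter cells; 17 h incubation at 37 C. Read-out: LiveBLAzer FRET substrate, 2 h at room temperature, fluorescence intensity.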
# [14] = molecular target: Bile acid receptor (Homo sapiens) (UniProt Q96RI1); assay: qHTS assay to identify small molecule antagonists of the farnesoid-X-receptor (FXR) signaling pathway (AID 743217; active = well fitted inhibition curve with a large enough effect in the signal ratio in the repeat runs, not every such curve was filed as active; the % refers to the signal ratio)
# Chain of Bile acid receptor (Homo sapiens) (Q96RI1 whole entry, looked up): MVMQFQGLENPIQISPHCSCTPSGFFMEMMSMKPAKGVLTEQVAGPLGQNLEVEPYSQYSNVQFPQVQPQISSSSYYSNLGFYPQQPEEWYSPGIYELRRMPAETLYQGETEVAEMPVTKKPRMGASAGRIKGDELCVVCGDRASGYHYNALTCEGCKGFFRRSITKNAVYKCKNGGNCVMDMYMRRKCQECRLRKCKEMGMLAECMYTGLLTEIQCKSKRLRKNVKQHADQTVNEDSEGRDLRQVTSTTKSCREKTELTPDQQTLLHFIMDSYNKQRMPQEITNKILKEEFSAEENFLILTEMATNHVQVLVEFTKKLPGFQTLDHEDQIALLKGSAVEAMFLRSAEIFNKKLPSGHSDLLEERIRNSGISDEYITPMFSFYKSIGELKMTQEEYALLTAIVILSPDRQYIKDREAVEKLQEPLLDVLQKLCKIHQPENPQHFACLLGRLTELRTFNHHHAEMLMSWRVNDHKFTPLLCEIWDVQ
# How it was run: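 Antagonist mode: chenodeoxycholic acid at 50 uM final stimulates a UAS-driven beta-lactamase reporter in HEK 293T FXR-bla cells during 16 h, 37C compound exposure. Read-out is FRET substrate fluorescence after 2 h at room temperature.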
# [15] = qHTS assay to identify small molecule agonists of the farnesoid-X-receptor (FXR) signaling pathway - cell viability counter screen (AID 743218); also: nearly all actives have a fitted effect of over 45% in size
# How it was run: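 Viability counter screen in the same wells: CellTiter-Glo luminescence, 30 min room-temperature incubation, measured after the beta-lactamase read. Cells were GeneBLAzer FXR-UAS-bla HEK 293T, compound-treated 16 h at 37C.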
# [16] = molecular target: Bile acid receptor (Homo sapiens) (UniProt Q96RI1); assay: qHTS assay to identify small molecule agonists of the farnesoid-X-receptor (FXR) signaling pathway (AID 743220; active = well fitted activation curve with a large enough effect in the signal ratio in the repeat runs, not every such curve was filed as active; the % refers to the signal ratio)
# How it was run: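 FXR-UAS-bla HEK 293T cells carrying a UAS-driven beta-lactamase reporter were plated for 5 h at 37C/5% CO2, then exposed to DMSO-dissolved Tox21 10K compounds for 16 h at 37C. A LiveBLAzer B/G FRET substrate was loaded for 2 h at room temperature before fluorescence reading.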
# [17] = qHTS assay to identify small molecule antagonists of the farnesoid-X-receptor (FXR) signaling pathway - cell viability counter screen (AID 743221; active = well fitted cell-killing curve with a large enough effect in the repeat runs, not every such curve was filed as active; also: nearly all actives have a fitted effect of over 50% in size)
# How it was run: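 Cytotoxicity counter screen run in the FXR-bla reporter wells: HEK 293T cells exposed to compound with 50 uM (final) chenodeoxycholic acid for 16 h, 37 C, then viability measured by CellTiter-Glo luminescence after 30 min, room temperature.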
# [18] = molecular target: Vitamin D3 receptor (Homo sapiens) (UniProt P11473); assay: qHTS assay to identify small molecule agonists of the vitamin D receptor (VDR) signaling pathway (AID 743222; calls by dose curve)
# Chain of Vitamin D3 receptor (Homo sapiens) (P11473 whole entry, looked up): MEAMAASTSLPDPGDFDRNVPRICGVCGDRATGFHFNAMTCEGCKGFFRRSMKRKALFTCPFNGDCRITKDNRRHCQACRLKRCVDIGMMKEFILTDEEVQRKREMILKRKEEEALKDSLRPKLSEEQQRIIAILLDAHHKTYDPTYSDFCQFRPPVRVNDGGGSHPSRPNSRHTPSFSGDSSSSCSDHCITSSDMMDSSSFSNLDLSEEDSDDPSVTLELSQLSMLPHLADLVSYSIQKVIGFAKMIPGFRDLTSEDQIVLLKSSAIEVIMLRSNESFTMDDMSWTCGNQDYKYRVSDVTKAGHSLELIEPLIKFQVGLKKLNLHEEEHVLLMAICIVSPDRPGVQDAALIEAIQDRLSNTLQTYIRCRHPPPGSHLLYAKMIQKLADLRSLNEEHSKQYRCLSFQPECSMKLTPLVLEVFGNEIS
# How it was run: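 Agonist mode, beta-lactamase reporter: fluorescence from LiveBLAzer B/G FRET substrate (2 h, room temperature) read after 16 h compound treatment at 37 C of VDR-bla cells, which were pre-incubated 4 h after seeding.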
# [19] = molecular target: Vitamin D3 receptor (Homo sapiens) (UniProt P11473); assay: qHTS assay to identify small molecule antagonists of the vitamin D receptor (VDR) signaling pathway (AID 743223; active = well fitted inhibition curve with a large enough effect in the signal ratio in the repeat runs, not every such curve was filed as active; the % refers to the signal ratio)
# How it was run: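 Antagonist mode: compound added to VDR-bla cells alongside agonist 1alpha,25-dihydroxyvitamin D3 (3 nM final), incubation 16 h at 37C. Read-out is LiveBLAzer FRET fluorescence, 2 h at room temperature.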
# [20] = qHTS assay for small molecule agonists of the antioxidant response element (ARE) signaling pathway (AID 743202; active = well fitted activation curve with a large enough effect in the signal ratio in the repeat runs, not every such curve was filed as active; the % refers to the signal ratio)
# How it was run: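 HepG2 ARE-bla reporter line, 2,000 cells/well; 5 h preincubation 37 C/5% CO2; compound (DMSO) 16 h 37 C; B/G FRET substrate 2 h RT; fluorescence intensity.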
Structure (SMILES),Potency [1],Potency [2],Potency [3],outcome [4],outcome [5],Potency [6],outcome [7],outcome [8],outcome [9],Potency [10],outcome [11],Potency [12],outcome [13],outcome [14],outcome [15],outcome [16],Potency [17],outcome [18],outcome [19],Potency [20]
C1COCCO1,inactive,inactive,inactive,inactive,inactive,inactive,inactive,inactive,inactive,inactive,inactive,inactive,inactive,inactive,inactive,inactive,inactive,inactive,inactive,
CCO[Si](CCCN=C=O)(OCC)OCC,inactive,inactive,inactive,inactive,inactive,inactive,inactive,inactive,inactive,,inactive,inactive,inactive,,inactive,,inactive,,inactive,
CC(C)N1C(=O)c2ccccc2C1=O,inactive,inactive,inactive,inactive,inactive,inactive,inactive,inactive,inactive,inactive,inactive,inactive,inactive,,,,inactive,inactive,inactive,
Cc1onc(-c2ccccc2)c1-c1ccc(S(N)(=O)=O)cc1,inactive,inactive,inactive,inactive,inactive,inactive,inactive,,inactive,inactive,inactive,inactive,inactive,,inactive,,inactive,inactive,inactive,inactive
CC(C)[N+](C)(C)CC(O)COc1cccc2ccccc12 (stereo unspecified),inactive,inactive,inactive,inactive,inactive,inactive,inactive,inactive,inactive,inactive,inactive,inactive,inactive,,,,inactive,,,
COc1ccc(N=[N+]([O-])c2ccc(OC)cc2)cc1,inactive,9.59 µM (active),inactive,inactive,inactive,inactive,inactive,inactive,inactive,inactive,inactive,inactive,,,,,inactive,inactive,inactive,
CC(C)(C)N(CCO)CCO,inactive,inactive,inactive,inactive,inactive,inactive,inactive,inactive,inactive,inactive,inactive,inactive,inactive,inactive,inactive,inactive,inactive,inactive,inactive,
CCC(=O)Nc1cccc(N)c1,inactive,inactive,inactive,inactive,inactive,inactive,inactive,inactive,inactive,inactive,inactive,inactive,inactive,,inactive,,inactive,inactive,inactive,
O=S(=O)(O)c1ccccc1O,inactive,inactive,inactive,inactive,inactive,inactive,inactive,inactive,inactive,inactive,,inactive,inactive,,inactive,,inactive,,,
C1=C\CC/C=C\CC/C=C\CC/1,inactive,inactive,inactive,inactive,inactive,inactive,inactive,inactive,inactive,inactive,inactive,inactive,inactive,inactive,inactive,inactive,inactive,inactive,,
CN(C)CCn1nnnc1SCC1=C(C(=O)O)N2C(=O)[C@@H](NC(=O)Cc3csc(N)n3)[C@H]2SC1,inactive,inactive,inactive,inactive,inactive,inactive,inactive,inactive,inactive,inactive,inactive,inactive,inactive,inactive,inactive,inactive,inactive,,inactive,
OC1OC[C@@H](O)[C@H](O)[C@H]1O (stereo partly specified),inactive,inactive,inactive,inactive,inactive,inactive,inactive,inactive,inactive,inactive,,inactive,,,inactive,,inactive,,,inactive
N#CC1(O)CCCCC1,inactive,inactive,inactive,inactive,inactive,,inactive,inactive,inactive,inactive,inactive,inactive,inactive,inactive,inactive,inactive,inactive,inactive,inactive,
Cn1ccc2cc3c(cc21)CCN3C(=O)Nc1cccnc1,inactive,0.335 µM (active),inactive,inactive,,inactive,inactive,inactive,inactive,inactive,inactive,inactive,inactive,inactive,inactive,inactive,,,inactive,inactive
O=[N+]([O-])c1ccc(Oc2ccc([N+](=O)[O-])cc2)cc1,inactive,inactive,inactive,inactive,,inactive,inactive,inactive,inactive,inactive,inactive,inactive,inactive,inactive,,inactive,inactive,inactive,inactive,inactive
COc1ccc(NC(C)=O)cc1,inactive,inactive,inactive,inactive,,inactive,inactive,inactive,inactive,inactive,inactive,inactive,inactive,,inactive,,inactive,inactive,inactive,inactive
